Test results from PubChem BioAssay AID686979 (National Center for Advancing Translational Sciences (NCATS), 2013).
Hit rate of the full screen: of about 420,000 compounds, about 50,000 (12%) were called active. About 26% were inconclusive and are not listed. The full list was thinned out, with actives kept by preference. Unmarked numbers belong to inactive results. Calls come from the whole dose curve; as a rule, active = well fitted inhibition curve with a large enough effect; inconclusive = small, poorly fitted or top-dose-only effect; inactive = flat fitted curve, though single readings scatter.

Assay: qHTS for Inhibitors of human tyrosyl-DNA phosphodiesterase 1 (TDP1): qHTS in cells in presence of CPT; note: nearly all actives have a fitted effect of over 55% in size
Settings: chicken DT40 Tdp1-/-;hTDP1 cells + 20 nM CPT, ATP luminescence, 48 h; series mostly up to 46.2 µM; activity change, negative = growth inhibition: at the top concentration
In short: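 Cell growth measured by CellTiter-Glo luminescence after a minimum 48 h, 37 C compound exposure with 20 nM CPT in Tdp1-knockout DT40 cells stably expressing hTDP1, seeded 400/well; qHTS titration format.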
% is set by controls: 0 for no effect and ±100 for the full control effect; potency is the fitted concentration of half-maximal effect.

Row | SMILES | Potency | activity change, negative = growth inhibition [%]
1 | COc1ccc2nc(SCc3ccccc3)nc(C)c2c1 | – | 6.25
2 | CN(Cc1ccccc1)C(=O)[C@@H]1CCCN1C(=O)[C@@H]1CCCN1C(=O)c1c(F)cccc1F | – | 1.59
3 | COc1cc2c(cc1OC)C(C(=O)Nc1cc(C)c(OC)c(C)c1)CC(=O)N2 (configuration not stated) | – | -5.19
4 | O=C(O)C1=C(C(=O)O)C2CCC1C2 | – | 0.326
5 | Cc1nc2nc(C)c(NS(=O)(=O)c3ccc(C(C)(C)C)cc3)c(=O)n2[nH]1 | – | -11.1
6 | CC(C)(C)OC(=O)CNC(=O)c1[nH]cnc1C(=O)N[C@@H](CCCCN)C(=O)OC(C)(C)C | – | -1.96
7 | CCCCc1nc(SCC(=O)Nc2nnc(C(C)C)s2)n[nH]1 | – | -21.8
8 | Cc1cc(Br)ccc1NC(=O)c1sc2ncn(CC(=O)N3CCN(c4ccccn4)CC3)c(=O)c2c1C | – | -23.7
9 | Cc1ccccc1Nc1nc(N)nc(CSc2nnc3ccccn23)n1 | – | 0.37
10 | COc1ccc(CCNC(=O)c2ccc3c(c2)sc2nc(-c4ccc(C)cc4)cn23)cc1OC | 6.51 µM (active) | –
11 | Cc1nc2ccccc2c2oc(C(=O)NCCCN3CCC(C)CC3)cc12 | – | -23.5
12 | Cc1nccn1CCC1CCCCN1C(=O)CCc1nnc(-c2ccsc2)o1 (configuration not stated) | – | -0.241
13 | CCCCNC(=O)CSc1nc2ccc(NC(=O)CSc3nnc(COc4ccccc4C)n3C)cc2s1 | – | -23.5
14 | CCCc1[nH]nc2c1C(c1ccc(Br)s1)C(C#N)=C(N)O2 (configuration not stated) | 6.51 µM (active) | –
15 | O=C(c1ccco1)N1CCN(CCOc2ccccc2)CC1 | – | -1.14
16 | CCNc1nc(Oc2ccc(C(=O)OC)cc2)nc(N2CCOCC2)n1 | – | -2.75
17 | COc1ccc(N2CCN(C(=O)C3CCN(S(=O)(=O)c4ccc(C)cc4)CC3)CC2)cc1 | – | -12.3
18 | CCOC(=O)c1ccccc1NC(=O)c1c(N)n(C)c(=O)[nH]c1=O | – | -25.9
19 | COc1ccc(C(=O)N2CCC3(CCCN(C(c4ccccc4)c4ccccc4)C3)CC2)cc1 | – | 21
20 | CCN1C(=O)C(=O)N(CC(=O)Nc2cc(C)ccc2C)C1=O | – | -3.8
21 | O=C(NC1CCN(C(=S)Nc2ccc(Cl)cc2)CC1)C1CCCCC1 | – | -0.741
22 | C#CCOCCOCCOCCNc1nc(N2CCN(C(=O)C([C@@H](C)CC)n3cc(C(N)COC(=O)C(F)(F)F)nn3)CC2)nc(N2CCN(C(=O)[C@H](CCCCN)n3cc(C(N)CC(C)C)nn3)CC2)n1 (some centres not stated) | – | -11.4
23 | CCOc1ccc(NC(=O)[C@H](C)NC(=O)C2CC(=O)N(c3ccc(OC)cc3)C2)cc1 (some centres not stated) | – | 4.17
24 | COC(=O)C(CC(=O)Nc1cc(C)ccc1C)Nc1ccccc1OC (configuration not stated) | – | -10.3
25 | CCOC(OCC)c1ccc(/C=C\c2nccc(N)n2)cc1 | – | -14.8
26 | CC(=O)Nc1ccc(S(=O)(=O)Nc2nc(-c3ccc(C(C)(C)C)cc3)cs2)cc1 | – | -4.81

Row | SMILES | Potency | activity change, negative = growth inhibition [%]
27 | COc1ccccc1CNC(=O)COc1ccc(C)nc1[N+](=O)[O-] | – | -22.6
28 | COc1ccccc1CNC(=O)CCCCn1c(=O)c2ccccc2n(CC(=O)Nc2cc(Cl)ccc2C)c1=O | 18.4 µM (active) | –
29 | O=C(/C=C/c1ccc([N+](=O)[O-])o1)NNC(=O)c1ccc(F)cc1 | 3.26 µM (active) | –
30 | Cc1cccc(C)c1NC(=O)CN1C(=O)C(C)Oc2ccccc21 (configuration not stated) | – | 5.54
31 | COc1ccc(NC(=O)CN(C)C(=O)c2cccc(S(=O)(=O)N3CCN(c4ccccc4)CC3)c2)cc1 | 18.4 µM (active) | –
32 | Cc1nnc(SCC(=O)Nc2ccc(S(=O)(=O)Nc3ccc(Cl)nn3)cc2)s1 | – | -11.3
33 | O=C(COC(=O)Cc1ccc([N+](=O)[O-])cc1)NC1CCCCCC1 | – | -14.7
34 | COc1ccc(-c2[nH][nH]c(=O)c2NC(=O)c2ccc([N+](=O)[O-])cc2)cc1 | – | 1.08
35 | O=S(=O)(NCCc1ccccn1)c1cc(Cl)cc(Cl)c1O | – | 0.802
36 | Cc1ccc2c(=O)c(C(=O)c3ccc(F)cc3)cn(CC(=O)NC3CCCCC3)c2n1 | – | -17.8
37 | CN(C(=O)CN1C(=O)NC(C)(CCc2ccccc2)C1=O)c1ccccc1 (configuration not stated) | – | 5.1
38 | COc1cc(OC)c(C(=O)NNC(=O)c2ccccc2-n2cccc2)cc1OC | – | -11.7
39 | COc1cc(OC)c(NC(=O)c2nc(-c3ccncc3)no2)cc1Cl | – | -17.3
40 | Cc1ccc(C)c(NC(=O)COC(=O)c2nn(C)c(=O)c3ccccc23)c1 | – | 0.793
41 | O=C(NCc1cc(F)cc(C(F)(F)F)c1)C1CCC(=O)N(C2CCCC2)C1 (configuration not stated) | – | -11.8
42 | CCc1nnc(NC(=O)C2CCN(C(=O)c3ccccc3C)CC2)s1 | – | 2.38
43 | Cc1cccc(C)c1NC(=O)CN(C)C(=O)CCC(=O)c1ccccc1 | – | -17.9
44 | Cc1ccc(NN=C2C(=O)OC(C)(C)OC2=O)c(C)c1 | – | 1.15
45 | CNC(=S)N/N=C/c1ccc(OCc2ccccc2)c(Br)c1 | 9.2 µM (active) | –
46 | O=C(Cc1ccsc1)N1CCN(S(=O)(=O)c2cc(C(F)(F)F)cc(C(F)(F)F)c2)CC1 | – | -8.29
47 | CC1(C(=O)NCC2CCOCC2)Cc2c(-c3cccc(C(N)=O)c3)ccnc2O1 (configuration not stated) | 25.9 µM (active) | –
48 | Cc1ccc(NC(=O)CCC(=O)c2ccc(Br)cc2)cc1 | – | 1.81
49 | Cc1ccc(OCCn2c(CNc3ccccc3C)nc3ccccc32)cc1 | 23.1 µM (active) | –
50 | Cc1ccc(C(=O)NNC(=O)OC(C)(C)C)c(Cl)c1 | – | 14.3
51 | CSc1nc(-c2ccccc2Cl)nc2c1Cc1c(CO)cnc(C)c1O2 | 14.6 µM (active) | –
52 | CCc1cc2cc(OC)ccc2nc1SCC(=O)Nc1cc(OC)c(OC)cc1C(=O)O | – | -17.5
